Marburg entry inh: blocks Marburg virus binding to or entry into cells; Marburg virus pseudotyped entry inhibition, cell reporter; 1.8% of 300,000 active; Potency, µM (titrated, usually from 37.8 µM), for inactives: at the highest dose activity change, negative = inhibition, most hits filed as inhibitors; calls by dose curve; tested in HEK293 cells; also: potency is read from the fitted curve at half-maximal effect
HCMV inh: inhibitors of human cytomegalovirus. HFF cells, HCMV-luciferase reporter, 72 h; hits give low values. activity change, negative = inhibition, % at 57.5 µM. 4.5% of 410,000 active; in the data active = activity change below about -60%; inconclusive = no clear call, values can overlap the other calls; inactive = above about -39%
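Screen run at 2 compound doses on HFFs infected with reporter HCMV, MOI 1 PFU/cell. Luciferase activity from cell lysates at 72 h post infection gave inhibition relative to buffer-only and Salinomycin wells.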
FMDV inh: foot and mouth disease virus antiviral activity; 1.2% of 410,000 active; FMDV antiviral cell-based qHTS; Potency, µM (titrated, usually from 57.9 µM), for inactives: at the highest dose activity change, negative = inhibition, most hits filed as inhibitors; calls by dose curve; tested in HEK293T cells; also: read-out not given here; potency is read from the fitted curve at half-maximal effect; nearly all actives have a fitted effect of over 45% in size
Lassa entry inh: inhibitors of Lassa virus binding or cell entry. Potency, µM (doses to about 37.9 µM), for the others: top-dose activity change, negative = inhibition, hits mostly inhibitors. Lassa virus pseudotype entry inhibition, cell reporter. 1.2% of 300,000 active; calls by dose curve; tested in HEK293 cells; also: potency is read from the fitted curve at half-maximal effect; nearly all actives have a fitted effect of over 50% in size
Numbers without * were called inactive; u = inconclusive; x = no result given; ! = not active in a repeat; [ ] = dose if it differs, or a comment. Only some compounds are listed: those with a hit (about 6.2% of all), similar ones and a draw of the others. % is scaled to controls: 0 for no effect and ±100 for the full control effect.

SMILES	Marburg entry inh	HCMV inh	FMDV inh	Lassa entry inh
Cc1ccc(-n2nnnc2-c2cnc3ccc(Cl)cc3c2-c2ccccc2)cc1	u	u	-1%	u
COc1ccccc1NC(=O)NC1CCCCCCC1	1%[46.1 µM]	u	27%	-14%[46.1 µM]
COc1ccc(C(=O)Nc2ccccc2N2CCCCC2)cc1[N+](=O)[O-]	x	-63*	u	x
CCOC(=O)C1CCN(C(=O)C2CCN(C3=NS(=O)(=O)C(c4ccc(C)cc4)=C3CC)CC2)CC1	-2%[46.1 µM]	-1	-29%	x
O=C(c1cnc(N2CCCCC2)c2ccccc12)N1CCN(c2ccc(Cl)cc2)CC1	x	-26	u	-3%[46.1 µM]
O=C(NCc1ccc(F)cc1)C(=O)Nc1ccc2nc3n(c(=O)c2c1)CCCCC3	21%[46.1 µM]	5	-11%	-1%[46.1 µM]
CC(C)(C=O)C1=CC(=O)c2ccccc2C1=O	u	0	35µM*	u
CC1=C(C)/C(=N\OS(=O)(=O)c2ccc(C)cc2)C=CC1=O	1.4µM*	-86*	20µM*	6.3µM*
O=c1[nH]c(=O)c2nc(Br)n(C3OC(CO)C(O)C3O)c2[nH]1 (configuration not stated)	x	x	8%	x
CCOc1ccc(S(=O)(=O)N2CCN(c3c(C)cccc3C)CC2)c2ccccc12	2%[46.1 µM]	8	-13%	u
Cc1cccc(-c2nnc3n2N=C(c2ccccc2Br)CS3)c1	u	-83*	u	u
Cc1ccc(C)c(Cn2nnc(C(=O)NCc3ccc(Cl)cc3Cl)c2N)c1	3%[46.1 µM]	-16	u	10%[46.1 µM]
O=C(NCc1ccc(Cl)cc1)c1ccc(-c2ccccc2C(F)(F)F)o1	11%	32	-19%	5.2µM*
CC(=O)c1c(C)oc2ccc(N(C(C)=O)S(=O)(=O)c3ccc(Br)cc3)cc12	u	u	u	-13%
Fc1ccc(Nc2nnc(C(F)(F)F)s2)cc1Cl	u	-98*	0%	u
COC(=O)[C@@H]1[C@@H](CO)[C@@H]2Cn3c(cccc3=O)[C@H]1N2C(=O)Nc1cc(F)ccc1F	x	4	x	x
O=c1ccc2[n+]([O-])c3ccc(O)cc3oc-2c1	x	-61*	-21%	x
Cc1ccc(OCC(=O)N2CCN(c3nnc(-c4ccccc4)c4ccccc34)CC2)cc1	u	-83*	u	u
O=C(CN(c1cccc([N+](=O)[O-])c1)S(=O)(=O)c1ccccc1)N(Cc1ccccc1)Cc1ccccc1	u	-62*	-7%	u
C=C1C(=O)O[C@@H]2[C@H]3O[C@]3(C)CC/C=C(\C)CC[C@@H]12	22µM*	-12	32µM*!	x
COc1ccc(F)c(CN(C)CC2CCCN(CCc3ccc(F)cc3)C2)c1 (configuration not stated)	11µM*	-15	-16%	u
Oc1ccccc1C1=NN(c2ccccc2)C(c2ccc(F)cc2)C1 (configuration not stated)	-10%[46.1 µM]	-74*	-30%	-23%[46.1 µM]
CCOc1ccc(-c2nnc3sc(COc4ccc(C)cc4)nn23)cc1	7%[46.1 µM]	3	0%	8.2µM*
Cc1cccc(C)c1NC(=O)CCCSc1nnc(-c2ccc(Cl)cc2)n1-c1ccccc1	u	-80*	14µM*	u
O=C(CCCc1ccccc1)c1ccccc1	u	40	3%	x
SMILES	Marburg entry inh	HCMV inh	FMDV inh	Lassa entry inh
CCOc1cccc(CC(=O)NCc2ccc3c(c2)CCN3C(=O)c2cccc(C)c2)c1OCC	u	-67*	14µM*	11µM*
Cc1ccc([C@H]2C[C@]34CNS(=O)(=O)[C@H]3C[C@H]2O4)cc1	x	23	x	x
O=C1Nc2ccccc2C(=O)N2[C@H](c3cccc(Br)c3)[C@@H]3C(=O)N(Cc4ccccc4)C(=O)[C@@H]3[C@H]12	x	-60*	-11%	x
O=C(CSc1nc2ccc(Cl)cc2[nH]1)NC1CCCc2ccccc21 (configuration not stated)	u	-74*	28µM*	-25%[46.1 µM]
C[C@H]1Cc2c(COc3ccccc3)nc3c(c2CO1)CN(C(=O)c1cc(I)ccc1F)CC3	-26%[14.2 µM]	x	x	x
C=CCOc1c(CNc2cccc(C(=O)O)c2)cccc1OCC	22%	-81*	6%	15%
Cc1cc(C(=O)CCl)c(C)n1Cc1ccco1	u	-97*	28µM*	u
COc1cccc(N2CC(NC(=O)Cc3cccs3)CC2=O)c1 (configuration not stated)	x	75	-10%	-23%[46.1 µM]
O=c1[nH]nc(-c2ccc(NCCO)c([N+](=O)[O-])c2)c2ccccc12	-18%[46.1 µM]	-29	-12%	-13%[46.1 µM]
CCc1nc2c(OCc3ccc(C#N)cc3)cccn2c1N(C)C(=O)C(C)C	x	12	-5%	x
COc1ccc(OC)c(C2CC(=O)Nc3c2c(=O)[nH]c2nc4ccccc4n32)c1 (configuration not stated)	0%[46.1 µM]	18	-20%	6%[46.1 µM]
CCCC(C(=O)NC1CCCC1)N(Cc1ccccc1Cl)C(=O)c1snc(C(N)=O)c1N (configuration not stated)	10µM*	u	17%	2%[46.1 µM]
Cc1nc(Nc2ccc(Cl)c(Cl)c2)sc1C(=O)Nc1ccccc1	u	-89*	-21%	u
O=C(Nc1cccc(S(=O)(=O)Nc2ccc(Cl)cc2)c1)c1cc2c(s1)CCCC2	u	-75*	-10%	u
COC(=O)c1cc(=O)n(Cc2ccc(OC)c(OC)c2)c(=Nc2ccc(F)cc2)s1	-7%	-36	13µM*	x
Cc1ccc(NC(=O)CN2CCCC2c2cccs2)cc1S(=O)(=O)N1CCCCC1 (configuration not stated)	x	-63*	u	x
CC(=O)c1cc(-c2ccccc2)n(CCC(=O)NCCc2ccccc2)c1C	x	u	-2%	u
CCOC(=O)c1c(C=O)c(C)n(Cc2ccc(Cl)cc2)c1C	-3%	-24	u	-5%
Cc1ccc(NC(=O)c2ccc3c(c2)CCN3S(C)(=O)=O)cc1C	u	72	19%	u
CCCOc1ccc(-c2cccc(NS(=O)(=O)c3cc(OC)ccc3OC)c2)nn1	x	-8	14%	0%[46.1 µM]
COc1ccccc1C(=O)N1c2ccccc2C(C)(c2ccc(Cl)cc2)CC1(C)C (configuration not stated)	x	-72*	u	u
COc1cc(NC(=O)C2=C(N3CCOCC3)/C(=C/c3ccc(Cl)cc3)CC2)cc(OC)c1OC	16µM*	45	u	-18%
CN1CC(=O)NC1=N	x	x	3%	x
COC(=O)C1=CN(Cc2ccc(C)cc2)C=C(C(=O)OC)C1c1ccc(F)c(F)c1	u	x	-27%	u
N#Cc1cc(N2CCCCC2)c([N+](=O)[O-])cc1C#N	3%	-64*	0%	2%
CCC(=O)Nc1ccccc1-c1nc2ccccc2n(C(C)C(=O)Nc2ccc(OC)cc2)c1=O (configuration not stated)	-25%[46.1 µM]	5	39%	-25%[46.1 µM]
Cc1ccc(S(=O)(=O)NC(=O)C2(C)CCN2C(=O)C2CCCCC2)nc1 (configuration not stated)	x	-7	6%	x
CC(C)Cn1c(N)c(C(=O)COC(=O)Cc2cccs2)c(=O)n(C)c1=O	-20%	-8	u	-25%
